# Data from ChEMBL document CHEMBL1961873, “Compounds: GSK PKIS; Assays: Nanosyn kinase panel” (2012).
# How the values were obtained:
# [1] = molecular target: Protein kinase C gamma type (Homo sapiens) (UniProt P05129); conditions: at 1 µM;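 further: each value is an averaged percent inhibition of the enzyme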
# [2] = molecular target: T1, Protein kinase C iota type (Homo sapiens) (UniProt P41743); conditions: at 0.1 µM
# T1 sequence (whole entry): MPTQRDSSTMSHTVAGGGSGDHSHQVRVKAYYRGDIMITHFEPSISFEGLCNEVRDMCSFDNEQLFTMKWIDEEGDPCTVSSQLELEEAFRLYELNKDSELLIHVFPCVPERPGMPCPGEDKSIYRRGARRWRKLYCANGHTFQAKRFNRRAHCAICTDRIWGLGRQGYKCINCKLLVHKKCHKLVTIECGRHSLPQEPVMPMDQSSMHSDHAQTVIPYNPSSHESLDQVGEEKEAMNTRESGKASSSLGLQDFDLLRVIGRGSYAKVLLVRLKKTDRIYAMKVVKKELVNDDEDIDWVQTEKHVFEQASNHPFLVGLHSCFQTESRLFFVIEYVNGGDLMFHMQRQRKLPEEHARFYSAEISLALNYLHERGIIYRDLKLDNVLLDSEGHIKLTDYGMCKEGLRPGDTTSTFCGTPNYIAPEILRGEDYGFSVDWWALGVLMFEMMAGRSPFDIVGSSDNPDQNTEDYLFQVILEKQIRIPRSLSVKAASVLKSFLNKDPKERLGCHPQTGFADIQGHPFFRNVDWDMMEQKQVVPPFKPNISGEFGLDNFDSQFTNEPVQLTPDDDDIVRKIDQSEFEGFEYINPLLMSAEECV
# [3] = molecular target: T1, Protein kinase C iota type (Homo sapiens); conditions: at 1 µM
# [4] = molecular target: Protein kinase C theta type (Homo sapiens) (UniProt Q04759); conditions: at 0.1 µM
# [5] = molecular target: Protein kinase C theta type (Homo sapiens) (UniProt Q04759); conditions: at 1 µM
# [6] = molecular target: Protein kinase C beta type (Homo sapiens) (UniProt P05771); conditions: at 0.1 µM
# [7] = molecular target: Protein kinase C beta type (Homo sapiens) (UniProt P05771); conditions: at 1 µM
# [8] = molecular target: T2, Serine/threonine-protein kinase D1 (Homo sapiens) (UniProt Q15139); conditions: at 0.1 µM
# T2 sequence (whole entry): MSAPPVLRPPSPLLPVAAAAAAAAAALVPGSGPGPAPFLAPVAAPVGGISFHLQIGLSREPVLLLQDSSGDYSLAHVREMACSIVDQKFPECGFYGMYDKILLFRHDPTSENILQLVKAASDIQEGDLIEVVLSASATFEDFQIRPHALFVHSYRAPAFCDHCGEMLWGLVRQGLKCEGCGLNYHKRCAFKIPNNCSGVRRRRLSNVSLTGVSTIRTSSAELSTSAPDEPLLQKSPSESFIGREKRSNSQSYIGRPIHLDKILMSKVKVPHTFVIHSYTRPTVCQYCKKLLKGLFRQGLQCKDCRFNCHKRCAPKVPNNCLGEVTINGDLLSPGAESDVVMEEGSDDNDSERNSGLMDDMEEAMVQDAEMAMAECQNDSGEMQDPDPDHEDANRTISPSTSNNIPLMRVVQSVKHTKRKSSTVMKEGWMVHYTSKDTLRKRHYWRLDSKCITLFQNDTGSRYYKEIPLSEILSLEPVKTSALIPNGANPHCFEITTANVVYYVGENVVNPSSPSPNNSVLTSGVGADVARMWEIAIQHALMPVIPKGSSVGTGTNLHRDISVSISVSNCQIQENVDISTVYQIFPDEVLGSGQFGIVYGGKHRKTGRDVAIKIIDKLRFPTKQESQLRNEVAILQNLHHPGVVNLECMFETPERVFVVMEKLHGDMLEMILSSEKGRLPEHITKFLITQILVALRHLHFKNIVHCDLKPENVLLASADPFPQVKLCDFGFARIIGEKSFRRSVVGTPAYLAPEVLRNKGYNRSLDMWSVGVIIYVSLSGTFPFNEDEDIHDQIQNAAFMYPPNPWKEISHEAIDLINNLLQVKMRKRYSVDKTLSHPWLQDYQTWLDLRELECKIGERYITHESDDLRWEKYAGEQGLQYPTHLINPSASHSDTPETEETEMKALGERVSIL
# [9] = molecular target: T2, Serine/threonine-protein kinase D1 (Homo sapiens); conditions: at 1 µM
# [10] = molecular target: T3, Serine/threonine-protein kinase D2 (Homo sapiens) (UniProt Q9BZL6); conditions: at 0.1 µM;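 further: reported percent inhibition values are means, part of the GSK PKIS kinase panel screen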
# T3 sequence (whole entry): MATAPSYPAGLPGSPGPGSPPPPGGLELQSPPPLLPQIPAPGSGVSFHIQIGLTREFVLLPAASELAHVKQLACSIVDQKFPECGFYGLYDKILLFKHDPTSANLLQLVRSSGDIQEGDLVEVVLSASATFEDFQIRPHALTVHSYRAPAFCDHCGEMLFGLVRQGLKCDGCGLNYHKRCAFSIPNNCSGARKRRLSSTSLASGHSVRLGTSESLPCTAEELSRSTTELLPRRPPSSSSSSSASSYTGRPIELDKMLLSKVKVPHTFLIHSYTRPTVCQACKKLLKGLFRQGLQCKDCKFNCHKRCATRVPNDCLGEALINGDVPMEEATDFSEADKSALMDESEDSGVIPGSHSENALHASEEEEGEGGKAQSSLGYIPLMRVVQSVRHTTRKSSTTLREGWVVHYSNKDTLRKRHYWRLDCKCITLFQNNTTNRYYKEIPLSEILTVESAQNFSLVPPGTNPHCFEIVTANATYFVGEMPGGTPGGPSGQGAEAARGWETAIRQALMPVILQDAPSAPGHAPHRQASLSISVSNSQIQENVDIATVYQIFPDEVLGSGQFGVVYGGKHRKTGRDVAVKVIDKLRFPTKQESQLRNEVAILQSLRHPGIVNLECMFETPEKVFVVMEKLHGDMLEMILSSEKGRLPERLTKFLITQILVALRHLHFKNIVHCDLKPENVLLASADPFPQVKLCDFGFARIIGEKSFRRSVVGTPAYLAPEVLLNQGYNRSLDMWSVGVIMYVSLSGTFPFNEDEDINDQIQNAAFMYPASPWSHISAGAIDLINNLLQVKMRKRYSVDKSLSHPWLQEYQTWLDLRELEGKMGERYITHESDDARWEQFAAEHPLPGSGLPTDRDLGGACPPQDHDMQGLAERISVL
# Sequence of Protein kinase C theta type (Homo sapiens) (Q04759 whole entry, looked up): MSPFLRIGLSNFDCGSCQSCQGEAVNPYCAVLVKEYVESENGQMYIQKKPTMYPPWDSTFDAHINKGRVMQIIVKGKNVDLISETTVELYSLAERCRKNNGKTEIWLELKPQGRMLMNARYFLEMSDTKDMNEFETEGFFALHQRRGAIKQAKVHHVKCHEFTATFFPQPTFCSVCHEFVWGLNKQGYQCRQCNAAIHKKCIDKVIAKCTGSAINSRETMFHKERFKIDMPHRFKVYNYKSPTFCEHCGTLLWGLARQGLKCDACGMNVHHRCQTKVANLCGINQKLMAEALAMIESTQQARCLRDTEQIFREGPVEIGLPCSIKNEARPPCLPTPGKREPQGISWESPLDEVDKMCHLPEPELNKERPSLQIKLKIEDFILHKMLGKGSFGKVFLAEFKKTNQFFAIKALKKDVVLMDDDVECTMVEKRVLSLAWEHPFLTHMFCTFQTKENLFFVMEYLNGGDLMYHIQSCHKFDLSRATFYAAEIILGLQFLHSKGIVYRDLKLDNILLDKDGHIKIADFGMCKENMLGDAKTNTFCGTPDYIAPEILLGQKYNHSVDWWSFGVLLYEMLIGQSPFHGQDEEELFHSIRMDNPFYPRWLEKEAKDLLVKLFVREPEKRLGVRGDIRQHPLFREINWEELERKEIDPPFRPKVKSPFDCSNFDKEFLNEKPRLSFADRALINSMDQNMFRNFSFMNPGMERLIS
# Sequence of Protein kinase C beta type (Homo sapiens) (P05771 2-671 limits assumed): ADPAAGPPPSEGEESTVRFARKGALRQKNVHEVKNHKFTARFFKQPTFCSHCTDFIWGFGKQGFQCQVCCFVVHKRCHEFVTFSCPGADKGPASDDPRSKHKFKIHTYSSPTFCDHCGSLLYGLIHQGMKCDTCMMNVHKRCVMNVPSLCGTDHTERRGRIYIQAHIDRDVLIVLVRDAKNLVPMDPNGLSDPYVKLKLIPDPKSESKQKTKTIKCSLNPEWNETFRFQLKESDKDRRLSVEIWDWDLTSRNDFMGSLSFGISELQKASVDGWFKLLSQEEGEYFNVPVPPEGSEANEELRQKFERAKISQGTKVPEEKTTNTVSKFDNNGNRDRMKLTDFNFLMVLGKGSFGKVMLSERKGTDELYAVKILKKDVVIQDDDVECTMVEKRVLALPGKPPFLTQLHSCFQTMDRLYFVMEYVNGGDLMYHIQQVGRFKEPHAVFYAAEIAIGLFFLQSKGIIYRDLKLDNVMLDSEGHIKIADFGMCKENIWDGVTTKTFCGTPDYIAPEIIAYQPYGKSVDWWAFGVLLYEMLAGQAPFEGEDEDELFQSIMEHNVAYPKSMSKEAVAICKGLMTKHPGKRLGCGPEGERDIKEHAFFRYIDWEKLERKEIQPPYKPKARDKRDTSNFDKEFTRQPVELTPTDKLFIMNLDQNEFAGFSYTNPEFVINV
Compound,inhibition [1],inhibition [2],inhibition [3],inhibition [4],inhibition [5],inhibition [6],inhibition [7],inhibition [8],inhibition [9],inhibition [10]
COc1ccc(-c2cc3c(N)ncnc3o2)cc1,8.58%,-0.83%,-1.03%,-1.21%,-1.64%,0.45%,1.65%,-1%,-1.28%,-0.34%
N#Cc1c(NC(=O)c2ccc(F)cc2)sc2c1CCCC2,0.62%,-0.52%,-1.26%,0.53%,-0.01%,1.04%,0.69%,1.57%,2.87%,3.3%
NC(=O)c1sc(-n2cnc3ccc(C(F)(F)F)cc32)cc1OCc1ccccc1Br,3.75%,0.8%,0.82%,1.63%,2.57%,1.28%,1.31%,2.72%,3.86%,3.59%
NS(=O)(=O)c1ccc(Nc2ncc(-c3ccccc3)o2)cc1,2.49%,2.01%,1.3%,1.68%,3.14%,0.96%,2.07%,3.47%,6.2%,2.92%
Cc1cccc2c1NC(=O)/C2=N\Nc1ccc(S(N)(=O)=O)cc1,-2.77%,1.18%,2.53%,0.85%,0.4%,2.86%,0.46%,2.89%,4.31%,2.72%
Nc1ncc(-c2cccc(S(N)(=O)=O)c2)c2scc(-c3ccc(F)c(Cl)c3)c12,2.77%,1.76%,2.27%,1.73%,2.11%,0.92%,1.52%,6.59%,35%,8.43%
[O-][S+]1CCN(Cc2ccc(-c3ccc4ncnc(Nc5ccc(OCc6cccc(F)c6)c(Cl)c5)c4c3)o2)CC1,1.04%,3.42%,2.26%,2.17%,2.74%,2.05%,2.51%,5.58%,10.6%,4.6%
Cc1ccc(O)cc1Nc1ccnc2cc(-c3ccccn3)ccc12,4.48%,2.29%,4.56%,2.6%,1.93%,1.13%,1.55%,5.06%,28.9%,6.27%
COc1ccc2c(-c3ccnc(Nc4cccc(OC(F)(F)F)c4)n3)cnn2n1,1.65%,2.36%,1.45%,2.59%,4.8%,1.08%,5.19%,3.42%,6.19%,3.92%
c1ccc(-c2nc3n(c2-c2ccc4c(c2)OCO4)CCC3)nc1,2.8%,2.19%,3.9%,1.78%,3.83%,1.96%,4.57%,1.92%,5.43%,1.94%
CS(=O)(=O)CCNCc1ccc(-c2ccc3ncnc(Nc4ccc(OCc5ccccc5)c(C(F)(F)F)c4)c3c2)o1,0.29%,1.93%,2.76%,1.99%,1.95%,1.11%,1.5%,3.89%,5.55%,3.28%
CCNC(=O)O[C@H]1CN[C@H](C#Cc2cc3ncnc(Nc4ccc(OCc5cccc(F)c5)c(Cl)c4)c3s2)C1,3.31%,1.37%,3.17%,1.01%,0.75%,-0.74%,0.7%,2.66%,4.66%,2.15%
Nc1nc(-c2cccc(Cl)c2)c(-c2ccc3ncccc3n2)s1,6.65%,2.71%,1.25%,4.95%,5.67%,2.82%,2.11%,5.85%,35%,7.33%
COc1cc2c(cc1Nc1nc(Nc3ccsc3C(N)=O)c3cc[nH]c3n1)N(C(=O)CN(C)C)CCC2(C)C,44%,2.68%,5.01%,4.59%,16.2%,3.45%,15%,11.2%,58.5%,17.5%
COc1cc2ncn(-c3cc(OCc4ccccc4C(F)(F)F)c(C(=O)N(C)C)s3)c2cc1OC,0.13%,-0.68%,-2.2%,0.14%,-0.71%,0.03%,0.09%,0.6%,1.47%,1.09%
FC(F)(F)c1cccc(-c2nn3ncccc3c2-c2ccnc(Nc3ccc4c(c3)OCCO4)n2)c1,2.4%,-1.47%,2.18%,0.59%,-0.24%,0.37%,0.77%,3.4%,33.6%,5.98%
Cc1cccc(Nc2ncc(-c3ccccc3)o2)c1,7.25%,1.43%,2.2%,4.9%,6.83%,2.39%,7.38%,3.07%,5.44%,3.21%
CCn1c(-c2nonc2N)nc2c(C#CC(C)(C)O)ncc(OC3CCNCC3)c21,89.5%,-0.03%,6.53%,38%,81.5%,19.7%,61.7%,4.17%,13.4%,3.98%
COc1ccc(CNC(=O)c2ccc(-c3cc(-c4nnc(C)o4)ccc3C)cc2)cc1,2.05%,2.77%,0.76%,2.86%,5.52%,2.73%,3.61%,2.89%,-0.42%,0.8%
Cc1ccc2c(-c3ccnc(Nc4ccccc4)n3)c(-c3ccc(F)cc3)nn2n1,2.17%,1.43%,3.68%,1.21%,1.16%,1.79%,12.3%,10.1%,70.6%,24.6%
